Assay results taken from the supplement of paper PMC6555819.

Columns and labels:
Assay in all cases: PBM binding z-score (relative to random genomic background probes); higher = stronger binding; sequences stand for … in GC…GCGATTGACAGCGTAGAATGAAGG
[1] = test system: RARb homodimer (NR concentration 270 nM)
In short: (§1)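 Ligand-free nuclear receptor dimers were applied to custom Agilent 4×180K protein-binding microarrays whose double-stranded probes carried direct-repeat seeds, single-nucleotide variants, half-site ablations and random human genomic background sequences in 34-nt variable regions. Incubation lasted 1 h. Binding z-scores were computed against the random background probes from regression-normalized fluorescence.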

[2] = test system: RARg:RXRa (NR concentration 270 nM, RXRa partner concentration 90 nM)
In short: as §1

[3] = test system: RARg homodimer (NR concentration 270 nM)
In short: as §1

[4] = test system: RXRa DBDmut IVT, anti-RXR (DBD mutation: RXRa K156A/R161A, NR concentration 90 nM)
In short: as §1

[5] = test system: RXRa homodimer (NR concentration 180 nM)
In short: as §1

[6] = test system: THRa:RXRa (NR concentration 90 nM, RXRa partner concentration 90 nM)
In short: as §1

[7] = test system: THRa homodimer (NR concentration 90 nM)
In short: as §1

[8] = test system: VDR homodimer (NR concentration 270 nM)
In short: as §1

Sequence	PBM binding z-score [1]	PBM binding z-score [2]	PBM binding z-score [3]	PBM binding z-score [4]	PBM binding z-score [5]	PBM binding z-score [6]	PBM binding z-score [7]	PBM binding z-score [8]
AGAATGACGTTACCAAAGATCAGGGAAACGCTTG	-0.559	0.085	0.256	-0.636	0.0989	-0.427	-0.611	0.0201
TCTATTAGTTGAAGGGCAACCAACGAGTCCGTTT	1.4	0.447	0.495	1.46	0.529	0.101	0.123	0.984
CAGCCTAGGTCAGGGCCAGTATGGGAGGAACGTT	2.38	3.22	3.76	-0.69	1.38	1.95	0.312	-0.378
AATACAGGGTCATCGTAGGCCAGAGTACGCACAG	3.55	5.49	5.05	3.55	6.83	4.6	1.54	3.35
AGAACAAGGGCAATGAGTTGATAGCACGGGTGGC	0.907	1.1	1.4	1.14	0.654	0.418	-0.2	2.73
CGTCAAAGTTCAAGTAAGGTAACGTAAAGCACGC	4.18	5.63	6.15	4.54	4.68	5.33	1.95	3.69
TTACCATGGTGAGCTGAGGTCGTTGATCCAACTC	0.61	0.0619	-0.479	-0.0297	0.594	2.81	1.14	1.7
AGAACGAGGGCACGCTGAGTGGATAGCAGAGTAG	0.942	1.87	2.16	1.48	1.47	1.66	-0.0727	0.664
TCAGACAGGTGAAGGTAACACAGGTACGCAGTCG	1.34	0.896	1	1.56	1.54	1.36	0.868	0.48
GCTCGGAGGACACGGTCAGAGCTTTGTCCGTAGA	1.35	0.822	1.71	0.29	-0.503	1.36	0.245	-0.453
GCAGCCAGGTGAAACGCAGGTAACTCAGGGTGGC	-0.292	0.262	-0.109	-0.94	0.157	1.68	-0.396	-0.939
CCGACTGGGGCAAAAAGGTTACCATACCATCCGG	2.34	1.8	1.6	-0.333	1.7	1.21	0.0277	0.374
TCATATAGGTAAATGCTAGGTGAAAGGCCGATCT	0.766	0.683	0.329	1.57	0.896	1.53	0.386	0.46
GCTGCTAGGTCAACTGATGGTCAGCTACAGCTCG	3.81	5.01	5.31	1.56	2.82	2.94	0.9	0.228
GTACCAAGGTGAATAGGTCTTTGATGAGTAGGCG	1.13	1.15	0.913	0.00774	0.832	1.3	0.641	0.178
CCTTACGGGTCACGAGGTTATAGCACGACGAGCG	4.07	6.25	5.47	1.53	6.87	3.69	1.09	2.03
TCTTGTAGATCAAAGATTAAGAAAGCCGAAGCCT	-1.12	0.0193	-0.33	0.517	0.241	-0.201	-0.962	-0.417
CCGAGTTGGTTATGGGGCATTCAGGCAACGGTGA	0.393	-0.17	-0.319	1.14	0.0354	0.111	0.472	0.996
GGAACGAGGGCAAAGTTGATACCATCTGTCGACG	1.63	2.14	2.02	2.79	2.18	1.47	0.0828	2.09
TGTCAAAGTACAAAGGTAACGTAAGTATCCACAC	1.01	1.41	1.32	0.417	0.984	1.33	-0.416	0.229
CCGACTGGGGCATAAGGTAACCATAAGCCAGCCC	0.572	0.385	0.436	-0.779	0.252	1.72	1.34	-0.312
TCTAGGAGGACACGAAAGGTCAGAGCTCGACATC	4.84	4.88	5.11	1.35	4.21	3.98	1.4	0.994
CCAGAGAGGTGAGAAGGTAACTCAGCCTCGATTA	1.31	1.52	1.22	0.0821	1.05	1.19	0.396	0.477
ATCTCTAGGTACCCAAGTTCAGTGAATGCCGAAC	1.41	0.712	0.515	1.14	0.528	0.968	0.385	2
CCGATTGGGGCAAAGGTTACCATACTCAGTACGA	2.03	3.52	1.64	0.678	3.76	1.84	-0.136	0.0147
CGAACGAGGGCACGAGTTGATAGCAAATGCCGAT	1.05	1.8	1.98	2.18	1.49	1.84	0.134	1.58
ACAGACAGGTGAGTGACGGTAACTCAGCTGGACG	-0.222	0.269	0.362	-0.203	0.416	-0.128	-0.727	-0.577
CCTACTGGGCCAAAGTTCATTGATTCCAATGCTC	3.34	3.23	2.56	2.37	2.73	1.44	0.0374	3.96
